Compounds without any hit were thinned out: in the full panel of roughly 83,000, 20% have a hit.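 How to read the values: 0–100, growth inhibition (40 = 60% inhibited); 0, no net growth; -100 to 0, cell death (-40 = 40% of starting cells died; -100 = all dead).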 Values without a mark were called inactive. Active and inactive are the calls of the source.

For the test, the system named is OVCAR-5 ovarian. The test can be described thus: NCI-60 one-dose screen, 48 h (100 = growth as untreated, 0 = no growth, -100 = all killed). Particulars: 10 µM unless noted. The procedure:
Growth inhibition of the OVCAR-5 human tumor cell line is measured as a screen for anti-cancer activity. Cells are grown in 96 well plates and exposed to the test compound for 48 hours. Compounds are tested at a single concentration, which is 10^-5 M for most compounds. The reported endpoint is percent growth (GI% or GIPRCNT), where numbers from 0 - 100% represent growth inhibition, and numbers from -100% - 0 represent cell death. For example, a value of 40 represents 60% growth inhibition. A value of 0 means no net growth occurred over the course of the experiment. A value of -40 indicates 40% of cells at the beginning of the experiment died by the end of the experiment. A value of -100 means all cells are dead at the end of the experiment.
NCI-60 Human Tumor Cell Lines Screen was performed using the standard one-dose NCI protocol, which is described in more detail at https://dtp.cancer.gov/discovery_development/nci-60/default.htm.
Compounds with GIPRCNT values below 10 were considered active. Activity score was based on GIPRCNT using the following formula: […]
Score is 0 for GIPRCNT values of 100 or above, 50 for GIPRCNT values of 0, and 100 for GIPRCNT values of -100.
Consider `Cc1ccc(-c2nc(C(Cl)Cl)nc3cc(C)nn23)cc1`, for which the growth is 2.16% (active).

Consider `N#CCC1=NC(c2cccs2)=Nc2ccccc2S1`, for which the growth is 86.6%.

As for `NC(CSC(c1ccccc1)(c1ccccc1)c1ccc2c(c1)OCO2)C(=O)O` (stereo not given), the growth is 41%.

Consider `CN(Cc1cnc2nc(N)nc(N)c2n1)c1c(Cl)cc(C(=O)NC(CCC(=O)O)C(=O)O)cc1Cl` (stereo not given), for which the growth is 48.7%.

Regarding `CC/C(Cc1ccccc1)=C(\c1ccc(OCCN2CCCCCC2)cc1)c1ccc(OC(=O)NCc2ccccc2)cc1`, the growth was 80.9%.

As for `O=C1Nc2ccc(F)cc2/C1=C\c1nc(-c2ccccc2F)n2ccccc12`, the growth was 67.2%.

For `COC(=O)c1ccc2c(c1)c1c(C)c3ccncc3c(C)c1n2C`, the growth is 44.9%.

As to `Cc1cc2nc3c4ccccc4n(CCN(C)C)c3nc2cc1C`, the growth is 15.6%.

For the compound `COc1ccc(C2=Nc3c/c(=C\c4c(O)[nH]c5cc(Cl)ccc45)ccc3=N2)cc1`, the growth is 77.5%.

With `CCNc1nc(-c2ccc(F)cc2)c(C#N)c(=O)n1C`, the growth is 56%.

On to `CCN(CC)CCN(CCN(CC)CC)c1ccccc1`, for which the growth was 94.3%.

For the compound `O=C(Cn1cc(CN2C(=O)c3ccccc3S2(=O)=O)nn1)Nc1cccc(Cl)c1`, the growth is 112%.

For the compound `CCCCCCNc1nc(NCCCCCC)c2[nH]c(NCCCCCC)nc2n1`, the growth was -7.94% (active).

Consider `CCCCCCCCNc1cc2c3c(c1)CCCN3CCC2`, for which the growth is 17.6%.

Regarding `CSCCC(NC(=O)c1ccccc1)C(=O)N/N=C1\S/C(=C/c2ccc(Cl)cc2)C(=O)N1C` (stereo not given), the growth is 94.5%.

On to `O=C1C(Cl)=C(NCCN2CCOCC2)C(=O)c2ncccc21`, for which the growth was -22.8% (active).

On to `COc1ccc(OC)c(-c2cn3nc(-c4c[nH]c5ccc(Br)cc45)sc3n2)c1`, for which the growth is 47.9%.

In the case of `COc1ccc(NC(=O)c2sc3nc4c(cc3c2N)CCCC4)cc1`, the growth is 78.8%.

Take `O=C(Nc1ncc(Cc2ccccc2Cl)s1)c1cccs1`: the growth was 87.9%.

As for `O=C1c2cc3c(cc2-c2c1c1ccc(Cl)cc1c(=O)n2C[C@H](O)CO)OCO3`, the growth was -7.3% (active).

Turning to `CCCCCCCCn1ccc2cc(NC(=O)Cn3cc(CN4CCN(CC)CC4)nn3)ccc21`, the growth is 94%.

Take `COc1cc2c(c(OC)c1OC)C(=O)CC(c1cccc(NC(=O)c3ccccc3Br)c1)O2` (stereo not given): the growth was 117%.

In the case of `CCc1cccc(Sc2cc(C(=O)N3Cc4ccc(OCCN(C)C)cc4C3)ccc2O)c1`, the growth was 110%.

Take `CCOC(=O)NN1CC(O)=C(c2nc(-c3ccc(Br)cc3)cs2)C1=N`: the growth was 89.5%.

In the case of `CN1CCN(Cc2cc(NC(=O)c3cccc(C#Cc4cccc5[nH]nc(N)c45)c3)cc(C(F)(F)F)c2)CC1`, the growth was 36.1%.

As to `CC12CCC(/C(=C/NNc3ccc([N+](=O)[O-])cc3[N+](=O)[O-])C1=O)C2(C)C` (stereo not given), the growth is 74.5%.

Take `CC(C)CN1CC(C(=O)Nc2ccc3c(c2)-c2ccccc2C3)CC1=O` (stereo not given): the growth was 69.8% [50 µM].

Take `Cc1cc(N2CCCCC2)nc(N2CCN(CC(=O)Nc3ccc4c(ccn4Cc4ccccc4)c3)CC2)n1`: the growth was 88.7%.

With `CCN1C(=O)N(CC)C2C1NN=c1s/c(=C3\C(=O)N(CCc4ccccc4)c4ccccc43)c(=O)n12` (stereo not given), the growth was 20.6%.

For the compound `Cn1cc(-c2ccc3cc(-c4ccc(CC(=O)Nc5cc(C(C)(C)C)on5)cc4)cnc3c2)cn1`, the growth was 56.7%.

On to `Cc1nc2sc(C(=O)Nc3ccccc3)c(N)c2cc1C(=O)/C=C/c1ccccc1`, for which the growth was 16.6%.

`Clc1ccc(-c2nc(-c3c[nH]c4ncccc34)cs2)cc1`: the growth was 73.7% [100 µM].

`CN1CCN(Cc2ccc(NC(=O)c3cncc(C#Cc4cncc5[nH]ncc45)c3)cc2C(F)(F)F)CC1`: the growth is 4.44% (active).

For the compound `CN1CCN(c2ccc(NC(=O)c3cncnc3Nc3ccc4c(ccn4Cc4cccc(F)c4)c3)cc2)CC1`, the growth is 65.5%.

In the case of `Cc1c2ccccc2nc2c1ccc1cccnc12`, the growth was 83.5%.

Turning to `CC1(C)OC(=O)C(=Cc2cccc(Br)c2)C(=O)O1`, the growth is 117%.

As for `c1ccc(CCc2ccccc2-c2cc(-c3ccccc3)on2)cc1`, the growth was 89.9%.

`CCCNc1nc2ccccc2c2c(=O)c3cccc(Cl)c3sc12`: the growth was 96.5%.

In the case of `O=c1[nH]cnc2c1C(c1ccc(Br)cc1)c1sc3c(F)cccc3c1O2` (stereo not given), the growth is 90.7%.

In the case of `COC(=O)C1=C(C)NC(C)=C(C(=O)OCC(C)C)C1c1ccccc1[N+](=O)[O-]` (stereo not given), the growth is 98.7%.

The record behind these values is PubChem BioAssay (NCI).
